Data on 89 sequences can be found in the supplement of paper PMC3334620.

Whole data set: some 33,000 sequences, median “E-score (-0.5 to 0.5)” near -0.011, cut for the highest 2% near 0.28. Shown is part of a subset that was picked to be rich in the highest values.

This assay deals with T1, Gcr1 (UniProt P07261).
T1 sequence: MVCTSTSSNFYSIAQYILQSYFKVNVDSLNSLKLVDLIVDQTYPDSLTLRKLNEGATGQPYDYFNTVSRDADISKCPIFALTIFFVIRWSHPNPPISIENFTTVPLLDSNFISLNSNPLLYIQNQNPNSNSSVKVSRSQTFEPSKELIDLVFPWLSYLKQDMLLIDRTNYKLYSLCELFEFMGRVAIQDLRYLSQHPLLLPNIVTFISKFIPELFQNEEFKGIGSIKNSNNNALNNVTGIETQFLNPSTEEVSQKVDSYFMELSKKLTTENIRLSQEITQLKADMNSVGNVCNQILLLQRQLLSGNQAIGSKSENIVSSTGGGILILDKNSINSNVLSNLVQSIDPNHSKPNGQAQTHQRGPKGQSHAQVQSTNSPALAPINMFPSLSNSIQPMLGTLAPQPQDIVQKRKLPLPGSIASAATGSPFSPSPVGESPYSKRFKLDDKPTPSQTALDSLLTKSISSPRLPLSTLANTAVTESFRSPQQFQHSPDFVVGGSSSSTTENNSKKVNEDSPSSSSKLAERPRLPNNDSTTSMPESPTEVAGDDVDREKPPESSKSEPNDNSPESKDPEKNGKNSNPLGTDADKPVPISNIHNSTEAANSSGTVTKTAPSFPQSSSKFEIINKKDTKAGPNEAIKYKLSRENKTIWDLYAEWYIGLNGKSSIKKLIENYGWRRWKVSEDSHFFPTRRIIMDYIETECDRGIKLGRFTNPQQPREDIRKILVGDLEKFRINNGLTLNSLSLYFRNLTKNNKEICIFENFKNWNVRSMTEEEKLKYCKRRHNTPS
The assay is described as follows: PBM E-score (8-mer binding enrichment) (E-score (-0.5 to 0.5)); higher = stronger / more preferred TF binding. To be noted: protein concentration: 100 nM; construct: GST-full length. The essentials:
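Full-length yeast transcription factors or their DNA-binding domains, GST-tagged and expressed with PURExpress, were applied at about 100-200 nM to universal all-10-mer Agilent arrays. These arrays had been made double-stranded by primer extension on fresh or once-stripped slides. Detection used fluorescent anti-GST, normalisation used masliner, and E-scores for ungapped eight-base words pooled with reverse complements came from the Universal PBM Analysis Suite.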
GCCAGCGA: the “PBM E-score” value amounted to -0.0966. Consider GGGACCTA, for which the “PBM E-score” value stood at 0.0741. With AGTCCTGG, the “PBM E-score” value was 0.0342. To GGGTTGCA belongs -0.0951; to CGAACTAC, 0.00469; to AGCGCCCA, 0.183. To ATATGCTA belongs 0.115; to GCCCAAAC, 0.111. For CAACGCAC, the “PBM E-score” value was determined as -0.152. On to GCCGAGTA, for which the “PBM E-score” value was found to be 0.115.

For the sequence ACGAACCT, the “PBM E-score” value was -0.0495.

As for GCTTCCCA, the “PBM E-score” value amounted to 0.386. In the case of AGGGATTC, the “PBM E-score” value came out at 0.276.

CCGGTATC: the “PBM E-score” value was 0.288. In the case of ACCCGGCA, the “PBM E-score” value was 0.125.

In the case of ACACAAGG, the “PBM E-score” value was -0.0735.

For the sequence GTCCGCAC, the “PBM E-score” value is -0.0732.

With ACAGATAG, the “PBM E-score” value is -0.00305. Regarding CTTTACTC, the “PBM E-score” value was -0.104. For AAGAAGCT, the “PBM E-score” value was determined as 0.386. To ACTGCCTA belongs 0.0876. AGAACCTA: the “PBM E-score” value was found to be 0.0206. With ACCGGAAC, the “PBM E-score” value is 0.203. Regarding GTCAGGAC, the “PBM E-score” value was 0.00402.

As to TGAGCACA, the “PBM E-score” value came out at -0.235. As to AGGTGCCA, the “PBM E-score” value was 0.191.

With AAAATAGT, the “PBM E-score” value was 0.0219.

Consider AGGTATCA, for which the “PBM E-score” value is 0.0276. For the sequence CCTAGAGG, the “PBM E-score” value is 0.0618. On to CCAGCCAC, for which the “PBM E-score” value worked out at 0.0313. In the case of GTTCCAAA, the “PBM E-score” value came to 0.302. Turning to GCGCTTAC, the “PBM E-score” value was -0.17. GACGCTGC: the “PBM E-score” value worked out at 0.332. With GCCACTAC the figure was 0.305; with CTAAAGAC, -0.0627. CAAGACGC: the “PBM E-score” value was 0.238. For AAATCTGC, the “PBM E-score” value stood at 0.0369.

CGGCCCTA: the “PBM E-score” value was -0.253.

GACAGCTA: the “PBM E-score” value turned out to be -0.113. CTAGCATA: the “PBM E-score” value was 0.017.

As to CAGAACCG, the “PBM E-score” value is 0.106. With AAAATAGG the figure was 0.335; with GTCCACGA, -0.0295; with GGCGGGGA, 0.304. On to CGGAGCCA, for which the “PBM E-score” value was found to be 0.282.

In the case of ACGCAACC, the “PBM E-score” value is 0.121. To AACTGATC belongs -0.114.

With AAGATGCT, the “PBM E-score” value is 0.288.

With CGCCGCAG, the “PBM E-score” value turned out to be 0.103. With CTAGAAGC the figure was 0.154; with AAGTAGCT, 0.208; with AGTTGCAA, -0.105.

As for ATACCAAC, the “PBM E-score” value was -0.00844.

As to GTCAGGAA, the “PBM E-score” value was 0.104. As to GCGCTGCC, the “PBM E-score” value stood at 0.0863. To CGTCCAGA belongs 0.233. Turning to ACTGGAGC, the “PBM E-score” value was 0.0795.

On to CGATGGGC, for which the “PBM E-score” value is -0.0735. To AAAGTTAA belongs 0.0767; to GGCTATGA, -0.188; to AAGAATCC, 0.391. With ACACTAAG the figure was -0.00776; with ACACGAAG, 0.238.

With AGTCCCGA, the “PBM E-score” value turned out to be -0.15. With ACTTTGCA the figure was -0.0113. In the case of ATCTGGAA, the “PBM E-score” value stood at 0.333. As for CCCACTCC, the “PBM E-score” value was found to be 0.0066.

As for ATGGCGGC, the “PBM E-score” value came out at 0.0606. Take CCCGGACG: the “PBM E-score” value worked out at -0.0526. With GGTTGCCA the figure was 0.377; with TAAAGGTA, -0.0155; with CAGGCTTC, 0.213. As for GATTCCTA, the “PBM E-score” value amounted to 0.439.

As to CGACTGTC, the “PBM E-score” value is -0.252. In the case of GCGTCCCC, the “PBM E-score” value turned out to be 0.304. On to ACGCGCCA, for which the “PBM E-score” value worked out at 0.196. For TCATCCAA, the “PBM E-score” value is -0.114.

For ATGAAGCC, the “PBM E-score” value is 0.145. With CTACGCAG, the “PBM E-score” value was 0.0122. With GCGCAGCC, the “PBM E-score” value was 0.292. Take CCGCCCTA: the “PBM E-score” value is -0.0561. Regarding CTTTGGAA, the “PBM E-score” value turned out to be 0.282. ATCGTCCA: the “PBM E-score” value was 0.0357. Consider CTTAGATA, for which the “PBM E-score” value stood at 0.0548. With AGCATCCG the figure was 0.372. Take TAGAACCA: the “PBM E-score” value worked out at 0.0906.

Regarding CTGGATGA, the “PBM E-score” value was found to be 0.0353. To AGCAAGTA belongs -0.149; to ACCCCGCC, 0.0633.
